Hit rate of the full screen: of about 220,000 compounds, about 2,000 (0.91%) were called active. About 2% were inconclusive and are not listed. The list is a sample of the results. Results with a measured potency or affinity are listed apart. Values without a mark were called inactive. Rule as the data show it: inconclusive = inhibition above about 80% without an active follow-up result; inactive = below that; test concentration not stated here.

This is an account of results in PubChem BioAssay AID1626 (SRMLSC, 2009).

The nature of this assay: M. tuberculosis H37Rv growth inhibitors, H37Rv strain (AID 1626).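 Also: bacteria incubated seven days before Alamar blue readout; 0% = bacteria only wells and 100% = bacteria with antibiotic wells.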 To be noted: stronger effect = higher value, concentration not given here.
Take `CCOC(=O)c1cnn(CCOC(=O)c2ccccc2F)c1NC(=O)c1ccccc1F`: the inhibition is -4.26%.
Next, `Clc1ccc(-c2c(C3=NCCCN3)nnn2-c2ccc(Cl)cc2)cc1`: 2.74%; `Cc1cc(=O)[nH]c(SCc2nc3ccccc3n2Cc2ccccc2)n1`: -7.65%; `Cc1ccc(C(=O)Cn2nnc(-c3cccs3)n2)cc1`: -5.53%.
Next, `CCN1CCN(Cc2ccc(NC(=O)c3ccc(C)c(NC(=O)N4CCNC4=O)c3)cc2C(F)(F)F)CC1`: -4.19%.
Regarding `CCN1CCN(Cc2ccc(NC(=O)c3ccc(C)c(NC(=O)c4ccno4)c3)cc2C(F)(F)F)CC1`, the inhibition is 1.48%.
As for `CCN1CCN(Cc2ccc(NC(=O)c3ccc(C)c(NC(=O)c4cccc5[nH]ccc45)c3)cc2C(F)(F)F)CC1`, the inhibition is -5.49%.
Consider `CCN1CCN(Cc2ccc(NC(=O)c3ccc(C)c(NC(=O)c4nccn4C)c3)cc2C(F)(F)F)CC1`, for which the inhibition was 2%.
Next, `Cc1ccc(S(=O)(=O)N2CCOCC2)cc1NC(=O)CN1CCC(Cc2ccccc2)CC1`: 9.42%; `CC(=O)OCC(=O)c1c[nH]c2ccccc12`: -1.25%; `COc1cc2ccccc2cc1C(=O)OCC(=O)N1CCOCC1`: -12.6%.
In the case of `CC(C)(C)C(=O)COC(=O)c1ccccc1O`, the inhibition is 10.3%.
The figure for `CC1CC(C)CN(C(=O)COC(=O)c2ccc[nH]c2=O)C1` (centres undefined) is -10%; for `Cc1cc(C(=O)OCC(=O)N2CC(C)CC(C)C2)c(C)o1` (centres undefined) it is -6.8%.
The figure for `CCOC(=O)c1c(C)[nH]c(C)c1C(=O)COC(=O)c1cc2ccccc2cc1O` is -1.14%; for `CC1CCN(C(=O)COC(=O)c2cc(Cl)cc(Cl)c2N)CC1` it is -13.4%.
Take `COc1cccc(C(=O)OCC(=O)c2c[nH]c3ccccc23)c1O`: the inhibition is 7.28%.
The figure for `COc1ccccc1C/C(N)=N/OC(=O)c1ccc(C)c([N+](=O)[O-])c1` is 3.93%; for `Cc1nnc(SCC(=O)N2CCN(S(=O)(=O)c3ccc(Cl)cc3)CC2)[nH]c1=O` it is -6.4%; for `COc1ccc(C(=O)CSc2nnc(NC(=O)C3CC(=O)N(c4ccccc4C)C3)s2)cc1` (centres undefined) it is 2.7%.
The figure for `O=C(Nc1c(-c2cccs2)nc2ccccn12)c1ccc2ccccc2c1` is 0.95%.
Next, `CCC(CC)C(=O)Nc1cccc(-c2nc3ccccc3o2)c1`: 0.04%; `CCN(CC)C(=O)CC(c1ccccc1)c1ccco1` (centres undefined): -14.2%.
With `Cc1cc(C)nc(N(C#N)CCOc2ccc(Cl)cc2)n1`, the inhibition was -4.66%.
On to `Cn1c(=O)c2c(nc(SCCN3CCCCC3)n2Cc2ccccc2)n(C)c1=O`, for which the inhibition was -2.51%.
Next, `CC(C)C(NC(=O)c1ccccc1F)C(=O)Nc1ccc2c(c1)OCO2` (centres undefined): 1.73%.
For `CN(C)C(=O)/C(=C\c1cccc(Oc2ccccc2)c1)NC(=O)c1ccccc1`, the inhibition was 4.22%.
For `C/C(=N\NC(=O)c1cc(-c2cccnc2)nc2ccccc12)c1ccccc1O`, the inhibition is 2.39%.
Next, `O=C(COC(=O)c1cc(Br)ccc1Cl)NC1CC1`: 26.2%.
On to `O=C(OCC(=O)N1CCCCC1)c1ccccc1SCC(=O)N1CCCCC1`, for which the inhibition was 9.57%.
Next, `CCC1CCCCN1C(=O)COC(=O)c1n[nH]c2ccccc12` (centres undefined): -3.06%; `O=C(COc1ccc(Cl)cc1)OCC(=O)N1CCCC1`: 0.56%.
`CCC1CCCCN1C(=O)CCCOc1ccccc1` (centres undefined): the inhibition was -1.7%.
The figure for `O=C(OCC(=O)N1CCCC1)c1cc(Br)ccc1Cl` is 7.39%.
The figure for `O=C(COc1ccc(Cl)cc1)OCC(=O)N1CCCCCC1` is 7.95%.
Next, `Cc1cc(C(=O)OCC(=O)N2CCCC2)c2ccccc2n1`: -17.2%.
`O=C(CNS(=O)(=O)c1ccccc1)Nc1ccc2c(c1)OCO2`: the inhibition is 0.17%.
The figure for `O=C(Nc1ccccc1C(=O)N1CCNCC1)c1ccco1` is -1.36%.
As to `CC1CCc2nn(CC(=O)Nc3c(F)cc(F)cc3Br)cc2C1` (centres undefined), the inhibition was 0.73%.
As to `Cc1cc(C(=O)N2CCCC(C(=O)c3cccc(C(F)(F)F)c3)C2)nc(C)n1` (centres undefined), the inhibition is -11%.
Next, `COc1ccc(Cl)cc1-c1csc(N)n1`: -2.91%; `O=C(CSc1nc2ccc([N+](=O)[O-])cc2[nH]1)c1ccc2ccccc2c1`: 13.4%; `Cc1ccc(NS(=O)(=O)c2cc(C(=O)NCc3ccccn3)ccc2Cl)cc1C`: 4.55%.
The figure for `CC(=O)Nc1cccc(NC(=O)c2cc(C)on2)c1` is -10.6%; for `CC(=O)c1ccc(NC(=O)Cn2nc(C)c([N+](=O)[O-])c2C)cc1` it is 2.02%; for `CN(C)CCN1CC(C(=O)O)CC1=O` (centres undefined) it is -2.28%.
Next, `CN1CCN(S(=O)(=O)c2ccc(-c3noc(C4CCN(S(C)(=O)=O)CC4)n3)cc2)CC1`: -1.89%; `O=C(O)c1ccc(N/N=C/c2ccc(OC(=O)c3ccccc3Cl)cc2)cc1`: 4.34%; `O=C(Oc1ccc(/C=N/O)cc1)c1ccccc1`: 30.8%.
In the case of `Cn1c(O)c(N=Nc2nc(-c3ccccc3)cs2)c2ccccc21`, the inhibition is 68%.
With `CCc1ccc2[nH]c(O)c(N=NC3=NC(=O)CS3)c2c1`, the inhibition was 1.19%.
For `COc1ccc(CCNC2CCCCC2)cc1OC`, the inhibition was 5.74%.
The figure for `O=C(Nc1ccccn1)c1ccc(Br)c(S(=O)(=O)N2CCCCC2)c1` is 4.83%; for `CCCN(N=Nc1cccc([N+](=O)[O-])c1)c1cccc([N+](=O)[O-])c1` it is 1.3%; for `O=c1cc(-c2ccc(O)cc2)oc2cc(O)cc(O)c12` it is -7.5%.
Take `O=c1cc(-c2ccccc2)oc2cc(O)cc(O)c12`: the inhibition is 17.6%.
The figure for `Cc1cc(OCC(=O)NC(C)C)ccc1Cl` is 8.21%; for `Cc1noc(-c2ccc(C(F)(F)F)cc2)c1NC(=O)Nc1ccc(Cl)cc1` it is 13.4%; for `O=C(O)c1cccc(Cn2c(Cl)c(/C=N/NC(=O)c3ccc(O)cc3)sc2=O)c1` it is -11.5%.
Take `O=c1[nH]c(SCc2ccc([N+](=O)[O-])cc2)nc2[nH]ncc12`: the inhibition is -6.17%.
Next, `CC[C@H]1CC2CN3CCc4c([nH]c5ccccc45)C(C(=O)OC)(C2)C13` (some centres undefined): 0.73%; `CC[C@H]1CC2CN3CCc4c([nH]c5cc(OC)ccc45)[C@](C(=O)OC)(C2)[C@H]13`: -5.98%; `COC(=O)C1=C(c2cc3ccccc3o2)C[C@@H]2CC[C@H]1N2C(=O)NC(C)C`: 19.5%.
Take `Cn1c(NCc2ccccc2)nc2c1c(=O)n(Cc1ccccc1)c(=O)n2C`: the inhibition is -5.24%.
As for `COc1ccc(CNc2nc3c(c(=O)n(Cc4ccc(Br)cc4)c(=O)n3C)n2C)cc1`, the inhibition was 34.1%.
The figure for `Cn1c(NCc2ccco2)nc2c1c(=O)n(Cc1ccc(Cl)c(Cl)c1)c(=O)n2C` is 6.79%.
The figure for `Cn1c(NCc2ccco2)nc2c1c(=O)n(Cc1ccc(Cl)cc1)c(=O)n2C` is 7.2%; for `CC(C)c1nnc(N2C(=O)c3oc4ccccc4c(=O)c3C2c2ccco2)s1` (centres undefined) it is -6.42%; for `CC(=O)c1ccc(NC(=O)CSc2nnc(Cn3cnc4ccccc43)o2)cc1` it is -0.74%.
Next, `CCc1cc2cc3c(cc2nc1SCC(=O)Nc1nnc(C)s1)OCCO3`: -4.07%.
Turning to `COc1ccc(CNCCC(c2ccc(F)cc2)c2ccc(OC)cc2)cc1` (centres undefined), the inhibition was 41.6%.
With `COc1ccc(CNCCC(c2ccc(OC(C)C)cc2)C(C)C)cc1OC` (centres undefined), the inhibition is 45.4%.
The figure for `COc1ccc(C(CCNCc2ccccc2)c2ccc(F)cc2)cc1` (centres undefined) is -2.55%; for `COc1ccc(C(CCNCc2ccc(OC)c(OC)c2)c2ccc(F)cc2)cc1` (centres undefined) it is 2.06%.
On to `COc1ccccc1Nc1nc(N)nc(CSC(=S)N2CCCCC2)n1`, for which the inhibition was 5.54%.
Consider `CCCc1nnc(SCC(=O)N2CCCCC2C)n1CC` (centres undefined), for which the inhibition is -2.59%.
In the case of `CCOc1ccc(-c2ccc(SCC(=O)NCC3CCCO3)nn2)cc1` (centres undefined), the inhibition was 3.18%.
Next, `Cc1cc(=O)[nH]c(SCC(=O)Nc2ccccc2C)n1`: -0.5%; `COc1ccccc1NS(=O)(=O)c1cccc(C(=O)N/N=C(\C)c2ccc(-n3ccnc3)cc2)c1`: -7.54%.
The figure for `C/C(O)=C(/C#N)c1nc2ccccc2[nH]1` is 10.1%; for `c1ccc2c(N3CCOCC3)nc(N3CCOCC3)nc2c1` it is -0.04%.
Consider `c1ccc2c(NCC3CCCO3)nc(N3CCOCC3)nc2c1` (centres undefined), for which the inhibition was -4.2%.
Next, `CCCCNS(=O)(=O)c1ccc2nc(-c3cccnc3)cc(C(=O)NCCCN(CC)CC)c2c1`: -1.2%; `O=C(Nc1ccc2c(c1)OCCO2)c1cccc(S(=O)(=O)N2CCOCC2)c1`: 2.68%; `Cc1ccc(CNC(=O)C2CCCN(Cc3cnn(-c4ccccc4)c3-n3cccc3)C2)cc1` (centres undefined): 3.25%.
The figure for `COc1cccc(CNc2ncnc3cc(Cl)ccc23)c1` is 2.79%; for `COc1ccc(CNc2ncnc3cc(Cl)ccc23)cc1OC` it is 3.34%; for `COc1ccc(C(=O)C(CCC(CNC(C)(C)C)C(=O)c2ccc(OC)cc2)CNC(C)(C)C)cc1` (centres undefined) it is 3.24%.
In the case of `O=C(CSc1nc2ccccc2o1)N1CCN(C(=O)c2ccco2)CC1`, the inhibition was 8.7%.
Regarding `O=C(OCC#CCSc1nc2ccccc2s1)c1ccco1`, the inhibition was 74.1%.
As for `O=C(CSc1nc2ccccc2o1)c1cc2ccccc2oc1=O`, the inhibition is 1.02%.
In the case of `N#CCSc1nc2ccccc2o1`, the inhibition was -5.91%.
With `c1ccc2c(c1)c1c3n2CCNC3CCC1` (centres undefined), the inhibition is 3.79%.
As to `Cc1ccc2c(c1)c1c3n2CCCNC3CCC1` (centres undefined), the inhibition is 3.76%.

The inhibition is the drop in the measured response relative to a control, in per cent.
